Our source for the binding signal values is publication PMC7862700, “An all-to-all approach to the identification of sequence-specific readers for epigenetic DNA modifications on cytosine”.

Common to all, as to experiment: DAPPL (digital affinity profiling via proximity ligation, sequencing); 10 mM Tris-HCl pH 7.5, 50 mM NaCl, 1 mM DTT, 4% glycerol, room temperature, 30 min; GST-TFs on glutathione beads, 16-mer random dsDNA library, 0.1% formaldehyde crosslink after washing; high values mean tight binding
One assay deals with T1, FLI1 (Homo sapiens, UniProt Q01543 1-452).
T1 sequence: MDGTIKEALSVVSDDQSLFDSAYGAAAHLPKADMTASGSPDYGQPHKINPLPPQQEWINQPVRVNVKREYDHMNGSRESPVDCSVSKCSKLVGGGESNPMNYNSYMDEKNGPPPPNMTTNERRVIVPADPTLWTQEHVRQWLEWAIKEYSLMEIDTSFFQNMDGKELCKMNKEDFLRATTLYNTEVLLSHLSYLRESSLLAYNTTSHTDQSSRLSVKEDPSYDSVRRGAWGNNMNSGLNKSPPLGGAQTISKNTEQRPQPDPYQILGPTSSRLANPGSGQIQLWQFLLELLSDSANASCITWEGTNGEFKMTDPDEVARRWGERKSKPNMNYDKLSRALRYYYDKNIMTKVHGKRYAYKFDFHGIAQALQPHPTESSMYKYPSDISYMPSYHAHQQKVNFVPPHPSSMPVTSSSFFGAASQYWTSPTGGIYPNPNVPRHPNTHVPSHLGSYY
The settings on record: protein: recombinant; tags: N-terminal GST; dsDNA, one strand shown. Put shortly: (§1)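 In yeast, human transcription factors were expressed with a GST fusion, then pulled down on glutathione beads and given DNA barcodes. Pooled with a tag-only sample, they were exposed to 200 nmole of a 16-mer random double-stranded DNA library (Tris/NaCl/DTT/glycerol buffer, room temperature, 30 min), washed, crosslinked with 0.1% formaldehyde, proximity-ligated using BsaI/T4 ligase for 1 h at 37 °C, PCR-amplified and read on an Illumina NextSeq500. Each hexamer's frequency of reads for a factor, divided by the matching frequency for the tag-only sample, gives the binding signal.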

Another assay addresses T2, ELK1 (Homo sapiens, UniProt P19419 1-428).
T2 sequence: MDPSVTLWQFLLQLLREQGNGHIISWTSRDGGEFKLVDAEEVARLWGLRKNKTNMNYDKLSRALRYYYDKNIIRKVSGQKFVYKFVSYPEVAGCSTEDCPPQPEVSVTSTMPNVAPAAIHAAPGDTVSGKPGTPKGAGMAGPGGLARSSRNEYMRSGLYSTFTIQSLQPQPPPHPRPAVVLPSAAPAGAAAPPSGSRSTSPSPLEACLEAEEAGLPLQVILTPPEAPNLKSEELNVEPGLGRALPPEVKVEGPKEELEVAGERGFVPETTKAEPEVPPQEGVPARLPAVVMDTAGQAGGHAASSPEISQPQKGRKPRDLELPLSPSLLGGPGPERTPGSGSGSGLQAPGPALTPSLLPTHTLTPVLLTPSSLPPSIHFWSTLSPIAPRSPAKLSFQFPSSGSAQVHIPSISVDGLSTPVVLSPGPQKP
The settings on record: protein: recombinant; tags: N-terminal GST; dsDNA, one strand shown. Put shortly:
as §1

For another assay, the target named is T3, GABPA (Homo sapiens, UniProt Q06546 1-454).
T3 sequence: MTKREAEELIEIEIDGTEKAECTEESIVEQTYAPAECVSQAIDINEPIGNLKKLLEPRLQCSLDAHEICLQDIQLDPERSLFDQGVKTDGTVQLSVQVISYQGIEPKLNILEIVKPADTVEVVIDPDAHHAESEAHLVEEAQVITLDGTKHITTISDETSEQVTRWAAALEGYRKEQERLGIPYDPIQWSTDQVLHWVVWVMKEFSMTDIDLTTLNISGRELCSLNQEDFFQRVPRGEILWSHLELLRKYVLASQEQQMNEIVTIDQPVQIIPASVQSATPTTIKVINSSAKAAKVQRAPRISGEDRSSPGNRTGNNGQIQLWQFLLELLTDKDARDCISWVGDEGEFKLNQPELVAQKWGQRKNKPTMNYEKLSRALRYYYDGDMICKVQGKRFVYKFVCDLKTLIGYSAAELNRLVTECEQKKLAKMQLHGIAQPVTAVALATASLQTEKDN
The settings on record: protein: recombinant; tags: N-terminal GST; dsDNA, one strand shown. Put shortly:
as §1

The target of a further assay is T4, ERG (Homo sapiens, UniProt P11308 1-479).
T4 sequence: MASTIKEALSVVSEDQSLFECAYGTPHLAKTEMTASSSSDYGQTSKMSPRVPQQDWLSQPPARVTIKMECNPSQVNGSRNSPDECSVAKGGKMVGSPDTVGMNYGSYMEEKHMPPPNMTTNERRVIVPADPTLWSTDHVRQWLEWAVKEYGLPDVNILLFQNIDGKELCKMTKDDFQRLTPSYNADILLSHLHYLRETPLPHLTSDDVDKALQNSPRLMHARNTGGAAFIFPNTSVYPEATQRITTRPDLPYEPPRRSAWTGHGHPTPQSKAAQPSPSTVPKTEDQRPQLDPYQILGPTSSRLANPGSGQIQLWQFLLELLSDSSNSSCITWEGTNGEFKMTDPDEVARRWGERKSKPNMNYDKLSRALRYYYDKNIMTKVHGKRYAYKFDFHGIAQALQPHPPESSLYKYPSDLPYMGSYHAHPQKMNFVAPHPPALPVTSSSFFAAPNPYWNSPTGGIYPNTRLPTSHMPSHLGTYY
The settings on record: protein: recombinant; tags: N-terminal GST; dsDNA, one strand shown. Put shortly:
as §1

The next assay deals with ELF1 (Homo sapiens, UniProt P32519 1-619). The following applies: protein: recombinant; tags: N-terminal GST; dsDNA, one strand shown. In outline: as §1
Another assay has as its target T5, EHF (Homo sapiens, UniProt Q9NZC4 1-300).
T5 sequence: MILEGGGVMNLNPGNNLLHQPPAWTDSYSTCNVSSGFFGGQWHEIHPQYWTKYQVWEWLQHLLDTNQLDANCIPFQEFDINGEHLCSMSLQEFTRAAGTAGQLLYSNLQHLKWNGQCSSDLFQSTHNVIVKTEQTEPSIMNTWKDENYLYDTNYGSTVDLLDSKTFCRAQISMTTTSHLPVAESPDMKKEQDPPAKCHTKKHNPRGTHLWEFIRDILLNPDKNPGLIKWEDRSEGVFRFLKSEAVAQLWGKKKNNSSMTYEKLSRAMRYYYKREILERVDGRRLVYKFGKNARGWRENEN
The following applies: protein: recombinant; tags: N-terminal GST; dsDNA, one strand shown. In outline:
as §1

The target of a further assay is SPI1 (Homo sapiens, UniProt P17947 1-270). The following applies: protein: recombinant; tags: N-terminal GST; dsDNA, one strand shown. In outline: as §1
For a further assay, the target named is SPIB (Homo sapiens, UniProt Q01892 1-262). The following applies: protein: recombinant; tags: N-terminal GST; dsDNA, one strand shown. In outline: as §1
The target of another assay is T6, ELK3 (Homo sapiens, UniProt P41970 1-407).
T6 sequence: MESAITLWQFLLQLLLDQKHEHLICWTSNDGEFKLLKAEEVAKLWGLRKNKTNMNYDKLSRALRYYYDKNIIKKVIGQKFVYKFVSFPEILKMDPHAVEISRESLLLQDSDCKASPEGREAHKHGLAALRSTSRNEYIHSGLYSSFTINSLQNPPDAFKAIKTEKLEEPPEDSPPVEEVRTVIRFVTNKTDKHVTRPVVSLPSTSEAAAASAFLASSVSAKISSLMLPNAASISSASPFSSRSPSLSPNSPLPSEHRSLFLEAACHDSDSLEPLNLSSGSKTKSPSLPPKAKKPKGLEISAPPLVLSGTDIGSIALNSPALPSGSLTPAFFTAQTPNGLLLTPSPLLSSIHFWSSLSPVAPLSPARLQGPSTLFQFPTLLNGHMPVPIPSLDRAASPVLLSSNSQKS
The following applies: protein: recombinant; tags: N-terminal GST; dsDNA, one strand shown. In outline:
as §1

For another assay, the target named is T7, FEV (Homo sapiens, UniProt Q99581 1-238).
T7 sequence: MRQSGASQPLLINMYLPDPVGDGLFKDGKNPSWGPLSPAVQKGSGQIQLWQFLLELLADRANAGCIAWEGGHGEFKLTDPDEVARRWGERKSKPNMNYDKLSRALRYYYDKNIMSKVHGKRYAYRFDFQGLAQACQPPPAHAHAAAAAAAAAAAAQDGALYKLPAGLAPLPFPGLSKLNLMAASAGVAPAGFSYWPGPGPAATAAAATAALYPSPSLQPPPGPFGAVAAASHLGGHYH
The settings on record: protein: recombinant; tags: N-terminal GST; dsDNA, one strand shown. Put shortly: as §1

A further assay concerns the target ETV5 (Homo sapiens, UniProt P41161 1-510). The settings on record: protein: recombinant; tags: N-terminal GST; dsDNA, one strand shown. In outline: as §1
The target in a further assay is HSF1 (Homo sapiens, UniProt Q00613 1-529). The following applies: protein: recombinant; tags: N-terminal GST; chain copies: 3; dsDNA, one strand shown. Put shortly: as §1
For another assay, the target named is T8, SPIC (Homo sapiens, UniProt Q8N5J4 1-248).
T8 sequence: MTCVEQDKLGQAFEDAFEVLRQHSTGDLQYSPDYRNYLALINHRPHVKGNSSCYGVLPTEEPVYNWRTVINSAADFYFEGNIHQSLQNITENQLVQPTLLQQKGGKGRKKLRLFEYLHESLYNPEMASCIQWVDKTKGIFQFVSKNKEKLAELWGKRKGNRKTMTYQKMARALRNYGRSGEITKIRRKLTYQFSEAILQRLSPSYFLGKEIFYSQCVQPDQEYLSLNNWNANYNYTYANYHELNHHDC
The following applies: protein: recombinant; tags: N-terminal GST; dsDNA, one strand shown. In outline: as §1

Another assay concerns the target ELF4 (Homo sapiens, UniProt Q99607 1-663). The settings on record: protein: recombinant; tags: N-terminal GST; dsDNA, one strand shown. In outline:
as §1

For a further assay, the target named is T9, ELK4 (Homo sapiens, UniProt P28324-2 1-405).
T9 sequence: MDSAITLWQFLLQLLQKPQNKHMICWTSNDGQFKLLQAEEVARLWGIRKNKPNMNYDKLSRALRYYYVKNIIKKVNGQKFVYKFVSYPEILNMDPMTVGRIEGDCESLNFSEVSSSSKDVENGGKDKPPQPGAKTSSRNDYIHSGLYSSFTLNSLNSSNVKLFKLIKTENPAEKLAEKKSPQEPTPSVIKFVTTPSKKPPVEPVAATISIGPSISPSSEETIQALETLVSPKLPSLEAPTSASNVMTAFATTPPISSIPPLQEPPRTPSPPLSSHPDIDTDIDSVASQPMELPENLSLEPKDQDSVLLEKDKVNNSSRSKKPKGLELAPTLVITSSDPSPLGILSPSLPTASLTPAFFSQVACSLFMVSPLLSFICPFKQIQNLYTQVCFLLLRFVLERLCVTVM
The settings on record: protein: recombinant; tags: N-terminal GST; dsDNA, one strand shown. Put shortly:
as §1

A further assay deals with T10, ETV2 (Homo sapiens, UniProt O00321 1-342).
T10 sequence: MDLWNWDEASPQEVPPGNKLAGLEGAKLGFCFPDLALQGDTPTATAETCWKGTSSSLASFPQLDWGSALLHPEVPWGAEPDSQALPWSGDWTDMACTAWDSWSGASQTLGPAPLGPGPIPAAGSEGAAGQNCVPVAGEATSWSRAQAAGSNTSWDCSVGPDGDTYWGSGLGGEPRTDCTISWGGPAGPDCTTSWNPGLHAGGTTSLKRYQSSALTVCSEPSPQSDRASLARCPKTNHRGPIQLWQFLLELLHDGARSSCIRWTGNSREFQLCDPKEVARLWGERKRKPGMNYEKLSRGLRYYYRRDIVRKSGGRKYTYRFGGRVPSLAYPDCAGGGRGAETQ
The settings on record: protein: recombinant; tags: N-terminal GST; dsDNA, one strand shown. Put shortly:
as §1

The target of another assay is T11, ELF3 (Homo sapiens, UniProt P78545 1-371).
T11 sequence: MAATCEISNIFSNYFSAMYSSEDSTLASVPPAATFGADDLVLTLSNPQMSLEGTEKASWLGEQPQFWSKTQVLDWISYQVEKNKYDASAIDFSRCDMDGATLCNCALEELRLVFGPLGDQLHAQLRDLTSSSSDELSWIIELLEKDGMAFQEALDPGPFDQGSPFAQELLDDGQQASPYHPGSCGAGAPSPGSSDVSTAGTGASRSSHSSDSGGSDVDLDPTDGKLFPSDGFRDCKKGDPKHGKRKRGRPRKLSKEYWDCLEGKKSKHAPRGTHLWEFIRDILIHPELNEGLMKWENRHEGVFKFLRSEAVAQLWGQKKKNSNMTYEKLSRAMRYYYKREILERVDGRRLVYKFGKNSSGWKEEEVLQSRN
The settings on record: protein: recombinant; tags: N-terminal GST; dsDNA, one strand shown. Put shortly:
as §1

For a further assay, the target named is CRX (Homo sapiens, UniProt O43186 1-299). The following applies: protein: recombinant; tags: N-terminal GST; dsDNA, one strand shown. Put shortly:
as §1

For another assay, the target named is ETV1 (Homo sapiens, UniProt P50549 1-477). The settings on record: protein: recombinant; tags: N-terminal GST; dsDNA, one strand shown. Put shortly: as §1
Sequence of ETV1 (P50549 whole entry): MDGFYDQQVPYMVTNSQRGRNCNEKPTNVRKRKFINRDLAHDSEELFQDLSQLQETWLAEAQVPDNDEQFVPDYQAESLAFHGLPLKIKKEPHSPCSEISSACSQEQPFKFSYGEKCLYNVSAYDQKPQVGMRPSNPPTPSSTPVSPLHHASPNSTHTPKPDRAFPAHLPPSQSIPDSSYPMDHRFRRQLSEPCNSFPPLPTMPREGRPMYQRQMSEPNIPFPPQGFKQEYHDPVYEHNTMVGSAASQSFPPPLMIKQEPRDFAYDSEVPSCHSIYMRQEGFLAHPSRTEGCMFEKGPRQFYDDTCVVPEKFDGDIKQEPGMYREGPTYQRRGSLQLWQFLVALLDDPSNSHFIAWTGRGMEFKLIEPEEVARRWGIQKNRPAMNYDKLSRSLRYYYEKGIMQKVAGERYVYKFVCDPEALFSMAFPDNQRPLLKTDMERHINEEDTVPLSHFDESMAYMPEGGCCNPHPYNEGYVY

Sequence of ELF1 (P32519 whole entry): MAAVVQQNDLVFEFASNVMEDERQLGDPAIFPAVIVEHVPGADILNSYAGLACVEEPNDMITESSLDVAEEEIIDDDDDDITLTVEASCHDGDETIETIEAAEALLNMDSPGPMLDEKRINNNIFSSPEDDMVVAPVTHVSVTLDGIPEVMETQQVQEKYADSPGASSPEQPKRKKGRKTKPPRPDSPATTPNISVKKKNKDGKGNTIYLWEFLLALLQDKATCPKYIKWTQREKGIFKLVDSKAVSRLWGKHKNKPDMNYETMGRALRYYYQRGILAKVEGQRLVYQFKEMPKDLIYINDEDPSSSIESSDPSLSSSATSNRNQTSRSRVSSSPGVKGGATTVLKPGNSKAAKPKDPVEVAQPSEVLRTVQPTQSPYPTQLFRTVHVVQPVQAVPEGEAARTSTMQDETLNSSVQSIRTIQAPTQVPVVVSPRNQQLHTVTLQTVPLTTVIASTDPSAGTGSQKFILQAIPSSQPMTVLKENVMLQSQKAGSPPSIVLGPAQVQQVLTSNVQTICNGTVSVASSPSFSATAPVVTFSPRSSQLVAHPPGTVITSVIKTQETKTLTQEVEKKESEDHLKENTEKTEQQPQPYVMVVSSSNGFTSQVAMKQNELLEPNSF
Sequence of SPIB (Q01892 whole entry): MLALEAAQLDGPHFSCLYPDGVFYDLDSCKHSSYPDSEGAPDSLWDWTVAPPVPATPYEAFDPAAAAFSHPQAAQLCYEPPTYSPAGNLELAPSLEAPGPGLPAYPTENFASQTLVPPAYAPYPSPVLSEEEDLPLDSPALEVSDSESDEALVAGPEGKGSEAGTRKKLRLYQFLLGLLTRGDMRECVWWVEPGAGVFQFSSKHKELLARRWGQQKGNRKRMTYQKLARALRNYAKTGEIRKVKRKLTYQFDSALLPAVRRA
Sequence of CRX (O43186 whole entry): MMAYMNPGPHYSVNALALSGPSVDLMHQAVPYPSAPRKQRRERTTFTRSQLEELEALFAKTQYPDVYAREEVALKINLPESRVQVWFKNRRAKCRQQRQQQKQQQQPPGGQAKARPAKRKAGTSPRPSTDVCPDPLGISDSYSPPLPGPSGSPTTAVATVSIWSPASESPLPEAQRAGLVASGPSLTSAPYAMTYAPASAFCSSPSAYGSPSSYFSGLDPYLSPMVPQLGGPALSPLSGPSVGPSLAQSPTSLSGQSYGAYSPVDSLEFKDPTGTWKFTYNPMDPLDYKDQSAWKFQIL
Sequence of ELF4 (Q99607 whole entry): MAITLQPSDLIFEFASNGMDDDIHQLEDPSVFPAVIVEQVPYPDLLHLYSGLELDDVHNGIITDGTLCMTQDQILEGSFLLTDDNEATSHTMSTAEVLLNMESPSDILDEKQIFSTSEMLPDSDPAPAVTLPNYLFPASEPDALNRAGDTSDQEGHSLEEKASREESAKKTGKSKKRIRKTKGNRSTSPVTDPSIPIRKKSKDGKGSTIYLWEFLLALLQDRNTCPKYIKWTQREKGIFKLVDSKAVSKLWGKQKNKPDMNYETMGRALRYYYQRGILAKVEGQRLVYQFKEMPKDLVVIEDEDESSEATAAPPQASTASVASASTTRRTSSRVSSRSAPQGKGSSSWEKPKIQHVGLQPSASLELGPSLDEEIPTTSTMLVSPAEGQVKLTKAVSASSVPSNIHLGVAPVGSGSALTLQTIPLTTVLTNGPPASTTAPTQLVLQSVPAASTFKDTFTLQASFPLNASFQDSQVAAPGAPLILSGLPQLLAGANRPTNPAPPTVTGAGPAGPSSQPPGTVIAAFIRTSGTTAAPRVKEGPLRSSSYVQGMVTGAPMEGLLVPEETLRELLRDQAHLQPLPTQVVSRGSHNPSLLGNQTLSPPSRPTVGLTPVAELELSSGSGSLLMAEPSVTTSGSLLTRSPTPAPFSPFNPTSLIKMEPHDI
Sequence of ETV5 (P41161 whole entry): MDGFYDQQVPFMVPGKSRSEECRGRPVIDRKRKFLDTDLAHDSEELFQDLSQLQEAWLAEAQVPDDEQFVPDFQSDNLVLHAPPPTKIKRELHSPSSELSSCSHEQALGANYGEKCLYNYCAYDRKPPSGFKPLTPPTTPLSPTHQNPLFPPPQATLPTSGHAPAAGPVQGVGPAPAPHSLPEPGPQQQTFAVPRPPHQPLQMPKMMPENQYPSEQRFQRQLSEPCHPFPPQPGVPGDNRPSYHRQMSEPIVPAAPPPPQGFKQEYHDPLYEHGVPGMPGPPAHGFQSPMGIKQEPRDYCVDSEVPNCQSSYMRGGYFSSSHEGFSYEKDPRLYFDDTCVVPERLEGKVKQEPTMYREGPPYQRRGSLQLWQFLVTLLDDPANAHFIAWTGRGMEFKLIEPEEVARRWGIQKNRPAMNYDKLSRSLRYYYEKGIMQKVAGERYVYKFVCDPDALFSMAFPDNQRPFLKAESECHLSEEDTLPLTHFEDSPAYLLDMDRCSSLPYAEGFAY
Sequence of HSF1 (Q00613 whole entry): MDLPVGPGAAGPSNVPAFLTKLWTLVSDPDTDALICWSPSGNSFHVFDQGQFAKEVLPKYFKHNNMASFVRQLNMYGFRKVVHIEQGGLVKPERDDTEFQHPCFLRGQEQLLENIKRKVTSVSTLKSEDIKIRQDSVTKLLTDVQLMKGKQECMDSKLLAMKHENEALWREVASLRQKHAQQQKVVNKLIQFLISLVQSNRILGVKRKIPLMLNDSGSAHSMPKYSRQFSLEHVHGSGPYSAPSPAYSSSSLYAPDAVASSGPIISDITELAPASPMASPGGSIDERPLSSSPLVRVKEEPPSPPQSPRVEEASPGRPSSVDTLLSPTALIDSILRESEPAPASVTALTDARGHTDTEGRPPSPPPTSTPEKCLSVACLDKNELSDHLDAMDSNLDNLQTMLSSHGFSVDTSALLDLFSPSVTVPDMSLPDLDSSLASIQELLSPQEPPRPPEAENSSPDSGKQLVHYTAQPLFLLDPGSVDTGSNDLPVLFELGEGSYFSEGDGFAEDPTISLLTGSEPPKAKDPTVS

TATACT: the binding signal with FLI1 was 1.25 fold enrichment (6-mer frequency, TF over GST control); in the assay with ELK1, 1.41 fold enrichment (6-mer frequency, TF over GST control); with GABPA, 1.43 fold enrichment (6-mer frequency, TF over GST control); with ERG it was 1.29 fold enrichment (6-mer frequency, TF over GST control); in the assay with ELF1, 1.39 fold enrichment (6-mer frequency, TF over GST control); in the assay with EHF it was 1.39 fold enrichment (6-mer frequency, TF over GST control). Besides, the binding signal was 1.35 fold enrichment (6-mer frequency, TF over GST control) with SPI1; 1.36 fold enrichment (6-mer frequency, TF over GST control) in the assay with SPIB; 1.43 fold enrichment (6-mer frequency, TF over GST control) in the assay with ELK3; 1.29 fold enrichment (6-mer frequency, TF over GST control) with FEV; 1.34 fold enrichment (6-mer frequency, TF over GST control) with ETV5; 1.4 fold enrichment (6-mer frequency, TF over GST control) in the assay with HSF1. Also, the binding signal was 1.43 fold enrichment (6-mer frequency, TF over GST control) with SPIC; 1.31 fold enrichment (6-mer frequency, TF over GST control) in the assay with ELF4; 1.25 fold enrichment (6-mer frequency, TF over GST control) with ELK4; 1.31 fold enrichment (6-mer frequency, TF over GST control) in the assay with ETV2; 1.3 fold enrichment (6-mer frequency, TF over GST control) with ELF3; 1.68 fold enrichment (6-mer frequency, TF over GST control) with CRX. Further, in the assay with ETV1, the binding signal was 1.34 fold enrichment (6-mer frequency, TF over GST control).
